For 35 compounds, fractional viability results are on record in the supplement of paper PMC5919970.

Molecules are shown by their SMILES. Whole data set: some 2,000 compounds, median “fractional viability relative to vehicle” near 0.92, cut for the lowest 2% near 0.11. For the sample, the lowest values were picked, then their nearest neighbours and some compounds at random.

This test relates to TYKNU. Briefly: fractional viability relative to vehicle; TYKNU is a high-grade serous ovarian cancer line; higher = less growth inhibition. The note with it: 72 h, genotype: OPA1 knockout (sgOPA1 #2). In outline:
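TYKNU control cells or lentiCRISPRv2 knockout derivatives were plated at 500 cells per well in duplicate into drug-stamped 384-well plates holding a ~2100-compound library at 2 or 10 μM. Culture was in RPMI 1640 with 10% FBS at 37 °C in 5% CO2, with 72 h of drug treatment. Viability was measured by Cell Titer Glo luminescence, and the averaged duplicate treatment wells were normalised to duplicate control wells at the same plate position.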

Consider `Cc1ccc(-c2c(-c3nn(C)c4ncnc(N5CC[C@H](N6CCCCC6)C5)c34)cnn2C)cc1`, for which the fractional viability reads like this: (2uM) 0.983; (10uM) 1.09.
In the same order, the values of `CCn1c(-c2nonc2N)nc2c(C#CC(C)(C)O)ncc(OC[C@H]3CCCNC3)c21` are 1.01 and 0.698.
In the same order, the values of `Cc1nc(C#Cc2ccnc(Cl)c2)c(C)n1-c1ccc(OC(F)(F)F)cc1` are 1.08 and 0.815.
In the same order, the values of `CNC(=O)[C@@H](NC(=O)[C@H](CC(C)C)[C@H](O)C(=O)NO)C(C)(C)C` [Marimastat(BB-2516)] are 0.952 and 0.73.
As for `CCOc1cn(-c2ccc(F)cc2C)nc1C(=O)Nc1ccc(Oc2ccnc3cc(OC)c(OC)cc23)c(F)c1`, the fractional viability was 0.919 (2uM) and 0.773 (10uM).
For `O=C(NNc1ccccc1)c1ccncc1` the same measures were 0.769 and 0.792.
For `C=CC(=O)Nc1cccc(Nc2nc(Nc3ccc(N4CCN(C(C)=O)CC4)cc3OC)ncc2C(F)(F)F)c1` the same measures were 0.781 and 0.431.
For `O=C(O)C(S)=Cc1c[nH]c2ccc(F)cc12` the same measures were 0.79 and 0.825.
As to `CN1CCN(C(=O)c2cc3cc(Cl)ccc3[nH]2)CC1`, the fractional viability reads like this: (2uM) 1.08; (10uM) 1.08.
For the compound `NNC(=O)c1ccncc1` [Isoniazid], the fractional viability reads like this: (2uM) 1.01; (10uM) 1.08.
For `Cn1cc(CNCC2CCN(c3ncc(C(=O)NO)cn3)CC2)c2ccccc21` the same measures were 0.224 and 0.19.
In the same order, the values of `CN(CC(=O)N(Cc1ccc(C2CCCCC2)cc1)c1ccc(C(=O)O)cc1)S(=O)(=O)c1c(F)c(F)c(F)c(F)c1F` are 0.662 and 0.0586.
For `CC[C@H](CO)Nc1nc(NCc2ccccc2)c2ncn(C(C)C)c2n1` [Roscovitine (Seliciclib,CYC202)] the same measures were 1.14 and 0.913.
Take `[I-].[K+]` [Potassium Iodide]: the fractional viability was 1.07 (2uM) and 0.971 (10uM).
In the same order, the values of `CC1(C)CCC2=C(O1)c1ccccc1C(=O)C2=O` [Beta-Lapachone] are 0.202 and 0.0483.
`Cc1coc2c1C(=O)C(=O)c1c-2ccc2c1CCCC2(C)C` [Tanshinone IIA]: the fractional viability was 0.599 (2uM) and 0.327 (10uM).
In the same order, the values of `C[C@H]1O[C@@H](O[C@H]2[C@@H](O)C[C@H](O[C@H]3[C@@H](O)C[C@H](O[C@H]4CC[C@@]5(C)[C@H](CC[C@@H]6[C@@H]5C[C@@H](O)[C@]5(C)[C@@H](C7=CC(=O)OC7)CC[C@]65O)C4)O[C@@H]3C)O[C@@H]2C)C[C@H](O)[C@@H]1O` [Digoxin] are 0.141 and 0.0738.
For `Cc1ccc(C(=O)Nc2ccc(CN3CCN(C)CC3)c(C(F)(F)F)c2)cc1C#Cc1cnc2[nH]ncc2c1` the same measures were 0.589 and 0.115.
In the same order, the values of `C=CC(=O)Nc1cccc(Nc2nc(Nc3ccc(NC4CN(CCF)C4)cc3OC)ncc2C(F)(F)F)c1` are 0.897 and 0.432.
Consider `CCCS(=O)(=O)Nc1ccc(F)c(C(=O)c2c[nH]c3ncc(-c4ccc(Cl)cc4)cc23)c1F` [Vemurafenib (PLX4032, RG7204)], for which the fractional viability turned out to be 1.13 (2uM) and 1 (10uM).
For `Cc1ccc(CNc2ncnc3ccc(-c4ccc(CO)o4)cc23)o1` the same measures were 0.989 and 1.02.
In the same order, the values of `COc1ccc(CCC(=O)Nc2nc3ccc(Cl)cc3s2)cc1OC` are 0.989 and 1.04.
Regarding `CN1CCC(COc2cnc(-c3cccc(Cn4nc(-c5cccc(C#N)c5)ccc4=O)c3)nc2)CC1`, the fractional viability reads like this: (2uM) 0.78; (10uM) 0.216.
Take `CC(C)(C)c1ccc(S(=O)(=O)/C=C/C#N)cc1`: the fractional viability runs as follows: (2uM) 0.357; (10uM) 0.0658.
For `O=C(c1ccc(C(=O)N2CCC(N3CCCC3)CC2)c(Nc2ccccc2)c1)N1CCC(N2CCCC2)CC1` the same measures were 0.924 and 0.857.
Turning to `CCCCCCCCCCCCCCCCn1cc[n+](Cc2ccccc2)c1C`, the fractional viability runs as follows: (2uM) 0.363; (10uM) 0.0434.
`O=C(Cc1cccc(OC(F)(F)F)c1)Nc1ccc(CCCCc2nnc(NC(=O)Cc3ccccn3)s2)nn1`: the fractional viability reads like this: (2uM) 0.25; (10uM) 0.2.
For `Cc1nc(-c2cccnc2)sc1C(=O)Nc1ccccc1-c1cn2c(CN3CCOCC3)csc2n1` the same measures were 0.748 and 0.855.
In the same order, the values of `COCCOc1nc(-c2ccc(Cl)c(Cl)c2)n(-c2ccc(NC(=O)CCl)cc2)n1` [MI-2 (MALT1 inhibitor)] are 1 and 0.952.
In the same order, the values of `CCS(=O)(=O)N1CCN(c2ccc(Nc3ncc(C(N)=O)c(NC4CC4)n3)cc2)CC1` are 0.781 and 0.496.
For the compound `Cc1ccc(Nc2nccc(N(C)c3ccc4c(C)n(C)nc4c3)n2)cc1S(N)(=O)=O` [Pazopanib], the fractional viability came out at 1.14 (2uM) and 0.605 (10uM).
Turning to `CC[C@H]1OC(=O)[C@H](C)[C@@H](O[C@H]2C[C@@](C)(OC)[C@@H](O)[C@H](C)O2)[C@H](C)[C@@H](O[C@@H]2O[C@H](C)C[C@H](N(C)C)[C@H]2O)[C@](C)(O)C[C@@H](C)C(=O)[C@H](C)[C@H]2OC(=O)O[C@@]21C` [Erythromycin Cyclocarbonate], the fractional viability (2uM) turned out to be 0.834 and the fractional viability (10uM) was determined as 0.883.
In the same order, the values of `O=C(Nc1ccccc1-c1cn2c(CN3CCNCC3)csc2n1)c1cnc2ccccc2n1` are 1.19 and 0.0331.
In the case of `N[C@H]1CC[C@H](N[C@@H]2C[C@H]2c2ccccc2)CC1`, the fractional viability is 0.794 (2uM) and 0.89 (10uM).
As to `C=CC(=O)Nc1ccc2ncnc(Nc3ccc(OCc4cccc(F)c4)c(Cl)c3)c2c1`, the fractional viability runs as follows: (2uM) 0.742; (10uM) 0.0667.
